# From PubChem BioAssay
# CtBP-E1A inh – blocks the CtBP interaction with E1A. AlphaScreen GST-E1A/His-CtBP binding, 1536-well; stronger effect = lower value. activity change, % (concentration not given with the values). 340,000 compounds, 0.49% hits; in the data active = activity change below about -65%; inconclusive = mostly about -30% to -63%
#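 Homogeneous bead-based format: GST-tagged E1A captured on glutathione donor beads, His-tagged CtBP on nickel acceptor beads; compounds precede bead addition by 2 h at 37 °C.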
# DT40 TDP1 CPT – growth inhibition of DT40 Tdp1-/-;hTDP1 cells with camptothecin (screen for TDP1 inhibitors). chicken DT40 Tdp1-/-;hTDP1 cells + 20 nM CPT, ATP luminescence, 48 h. Potency, µM (highest dose often 46.2 µM), for inactives: at the highest dose activity change, negative = growth inhibition, actives largely listed as inhibitors. 420,000 compounds, 12% hits. AID 686979; note: potency is the fitted concentration of half-maximal effect; nearly all actives have a fitted effect of over 55% in size
#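 Chicken DT40 Tdp1-/- cells stably complemented with human TDP1 were seeded at 400 cells/well in medium containing 20 nM camptothecin, exposed to pin-transferred compounds, and grown at 37 °C for at least 48 hr. Viability was read as ATP luminescence.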
# DT40 TDP1 no CPT – qHTS for Inhibitors of human tyrosyl-DNA phosphodiesterase 1 (TDP1): qHTS in cells in absence of CPT | AID 686978, 2013 | DT40 Tdp1-/- hTDP1 cells, no CPT, ATP luminescence, 48 h | 420,000 compounds, 15% hits | Potency, µM (top dose mostly 46.2 µM), without a hit: top-dose activity change, negative = growth inhibition, hits mostly inhibitors; note: potency is the fitted concentration of half-maximal effect; nearly all actives have a fitted effect of over 55% in size
#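 Seeded 400 DT40-hTDP1 cells/well (vehicle DMSO, no 20 nM CPT); pinned compounds; ≥48 hr at 37 °C; CellTiter-Glo luminescence as viability measure.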
# Six1-Eya2 inh – inhibitors of human Six1/Eya2 interaction; Q15475+O00167; AlphaScreen GST-Six1/His-Eya2 binding, biochemical; stronger effect = lower value; activity change, % (no concentration beside the values); 360,000 compounds, 0.56% hits; AID 651725; in the data active = activity change below about -65%; inconclusive = mostly about -30% to -63%
#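 AlphaScreen luminescence read after one hour at 37 °C in darkness. Pin-transferred compounds met GST-Six1 and His-Eya2 protein (5X stock 250 nM/500 nM) plus glutathione donor and Ni-chelate acceptor beads (5X, 50 ug/mL).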
# TDP1 inh – inhibitors of human tyrosyl-DNA phosphodiesterase TDP1 | Q9NUW8 | 350,000 compounds, 0.28% hits | Potency, µM (doses to about 130 µM), inactives show at the highest dose activity change, negative = inhibition, most hits filed as inhibitors | recombinant TDP1, AlphaScreen DNA substrate cleavage; note: potency is the fitted concentration of half-maximal effect; nearly all actives have a fitted effect of over 40% in size
# Target sequence (Q9NUW8 whole entry, looked up): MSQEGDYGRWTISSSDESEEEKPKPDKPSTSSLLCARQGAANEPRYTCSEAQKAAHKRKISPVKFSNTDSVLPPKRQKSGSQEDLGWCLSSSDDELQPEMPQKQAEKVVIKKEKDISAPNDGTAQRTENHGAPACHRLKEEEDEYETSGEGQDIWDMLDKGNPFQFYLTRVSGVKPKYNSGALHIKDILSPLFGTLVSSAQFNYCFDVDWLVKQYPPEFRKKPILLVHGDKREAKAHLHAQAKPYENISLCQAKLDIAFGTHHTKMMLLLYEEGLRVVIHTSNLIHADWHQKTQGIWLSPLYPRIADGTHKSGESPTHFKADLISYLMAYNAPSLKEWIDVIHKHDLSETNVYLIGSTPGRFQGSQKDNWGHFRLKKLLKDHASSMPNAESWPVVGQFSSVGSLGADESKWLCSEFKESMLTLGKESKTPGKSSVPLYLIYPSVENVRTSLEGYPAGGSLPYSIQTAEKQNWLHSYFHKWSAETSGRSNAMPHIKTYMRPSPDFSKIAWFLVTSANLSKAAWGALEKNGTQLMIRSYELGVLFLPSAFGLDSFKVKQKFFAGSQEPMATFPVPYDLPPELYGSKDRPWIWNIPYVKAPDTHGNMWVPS
#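 Recombinant E. coli-expressed Tdp1 (1 nM) preincubated with compound 15 min at RT, then 5'-biotin/3'-phosphotyrosine-FITC DNA substrate (15 nM) added for 5 min. AlphaScreen beads (10 ug/ml) added, 10 min RT; tyrosine-FITC cleavage read as signal loss.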
# IL-1B inflam inh – inflammasome signaling inhibition, IL-1 beta readout; THP-1 LPS/ATP IL-1B secretion, AlphaLISA, 16 h; stronger effect = lower value; activity change, % at 57.5 µM; 360,000 compounds, 4.7% hits; in the data active = activity change below about -50%; inconclusive = mostly about -30% to -49%
#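 Secreted IL-1B measured by AlphaLISA bead assay after 16 h compound exposure of THP-1 cells; compounds (final up to 57.5 uM) added 1 h before LPS (250 ng/mL) and ATP (1.25 mM) stimulation; lower signal means less secretion.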
# Numbers without * were called inactive; ? = inconclusive; . = no result given; [ ] = another dose, or the depositor's remark. Hits are enriched below; roughly 18% of the tested compounds scored in any of these assays. Unless noted, calls come from the whole dose curve; as a rule, active = well fitted curve in the direction sought with a large enough effect; inconclusive = small, poorly fitted or top-dose-only effect, or another doubt; inactive = no such curve, though single readings can be large; an effect the other way counts as inactive or inconclusive. % is set by controls: 0 for no effect and ±100 for the full control effect.
SMILES,CtBP-E1A inh,DT40 TDP1 CPT,DT40 TDP1 no CPT,Six1-Eya2 inh,TDP1 inh,IL-1B inflam inh
OC(Cc1ccccc1)c1ncc(-c2ccc3ccccc3c2)[nH]1 (stereo not drawn),-10.5,?,23.1µM*,-12.8,.,21.2
Cc1ccc(C(CC(=O)N2CCOCC2)c2ccco2)cc1 (stereo not drawn),1.0,16.4µM*,?,0.0,3.4%,?
O=C1CC(NS(=O)(=O)c2ccc([N+](=O)[O-])cc2)CN1c1ccc(Cl)cc1 (stereo not drawn),8.0,?,16.4µM*,-11.3,.,-6.3
COc1cccc(Nc2nc(C(N)C(C)C)cs2)n1 (stereo not drawn),?,16.4µM*,23.1µM*,-3.9,.,.
CC(=O)Nc1sc(N/N=C\c2ccccc2Cl)nc1-c1cccs1,4.3,16.4µM*,18.4µM*,-13.5,2.7%,-2.9
COc1ccc(OC)c(NC(=O)C2(C)CCN2C(=O)CCC2CCCC2)c1 (stereo not drawn),-3.0,16.4µM*,?,-13.9,.,-3.6
Cc1nc(C)c(-c2csc(N)n2)s1,-1.5,-2.2%,1.3%,-13.0,0.0%,22.6
CC1(C)Oc2ccc(C(=O)NC3CCCC3)cc2N(CC(=O)NC2CCCCC2)C1=O,-6.2,-27.7%,-14.1%,6.9,0.0%,8.1
Cc1ccc(S(=O)(=O)NCCC(=O)OCC(=O)N(Cc2ccccc2)C(C)(C)C)cc1C,6.8,?,?,-5.5,.,13.9
O=S1(=O)CC(N2CCCC2)CN1C1CCCCC1 (stereo not drawn),1.7,-7.2%,-5.5%,2.4,.,14.7
C/C(=N\NC(=O)c1ccc(N2CCCC2=O)cc1)c1ccccc1,6.7,-8.3%,-22.7%,4.6,1.8%[0.0935 µM],25.8
Cc1ccc(C(=O)C(OC(=O)CCC(=O)Nc2cccc(C)c2)c2ccccc2)cc1 (stereo not drawn),5.7,3.6%,2.8%,4.0,-3.9%,-0.1
Cc1c(Cl)cccc1-n1ncc(C(=O)N2CCOCC2)c1C1CCN(C(=O)OC(C)(C)C)CC1,.,?,-16.9%,.,0.0%,.
CSc1ccc(S(=O)(=O)NCC(=O)OCC(=O)NCc2ccco2)cc1[N+](=O)[O-],-2.9,-12.0%,-3.4%,5.8,-4.1%,37.6
CC1CN(C(=O)c2cc(-c3ccc(Cl)s3)nc3ccccc23)CC(C)O1 (stereo not drawn),-15.9,?,16.4µM*,3.8,-6.4%,-53.4*
O=C(Cn1nc(Cc2cccnc2)c2ccccc2c1=O)N1CCN(c2ccccn2)CC1,-1.8,-16.7%,-16.6%,0.5,4.9%,-17.3
NC(=S)N/N=C/c1ccc2ccccc2c1,-1.8,23.1µM*,23.1µM*,-3.5,2.3%,7.3
CCCCNC(=O)C[C@@H]1C[C@@]2(C(=O)OCC)CCCC=C2N(CCc2ccc(OC)c(OC)c2)C1=O,0.3,1.46µM*,18.4µM*,-3.9,.,3.8
COc1ccc(Cl)cc1NC(=O)CN(C)C(=O)c1ccc(-n2nc(C)cc2C)cc1,-0.6,18.4µM*,14.6µM*,-1.2,-0.3%,-26.1
Cc1ccccc1C1CC(=O)NC2=C1C(=O)CCC2 (stereo not drawn),-2.0,4.9%,-1.8%,18.7,7.9%,-4.1
